From the supplement of paper PMC10849652
Of roughly 7,900 targets only a part is listed; those with a hit were picked by preference. About 0.6% of all pairs of compound and target were hits.

Assays:
Experiment in all cases: log2 fold change, soluble protein after heating vs DMSO (PISA); higher = thermal stabilisation; K562 cells, 10 uM, 30 min; active = over 0.2 and 3.5 SD of the protein, either way, in both replicates (recomputed)
IRAK-1-4 Inhibitor I = compound: C1COCCN1CCN2C3=CC=CC=C3N=C2NC(=O)C4=CC(=CC=C4)[N+](=O)[O-] [IRAK-1-4 Inhibitor I]
Method in brief: (§1)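 K562 cells at 2×10^6 cells/mL were treated for 30 min with 10 μM compound, and aliquots were heated for 3 min over 48°C-58°C before pooling. Extraction used PBS with 0.5% NP-40 at 4°C, and soluble protein was the supernatant after 21,000xg for 90 min, measured by TMTpro 16plex LC-MS/MS with channel sums equalised. Thermal stability values, relative to control samples and from duplicates, are log2 fold changes.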

ibrutinib = compound: C=CC(=O)N1CCC[C@@H](n2nc(-c3ccc(Oc4ccccc4)cc3)c3c(N)ncnc32)C1 [ibrutinib]
Method in brief: as §1

[1] = compound: CC(=O)c1cnc2ccc(-c3cc(Cl)c(O)c(Cl)c3)nc2c1N[C@H]1CC[C@H](CN(C)C)CC1
Method in brief: as §1

ralimetinib = compound: CC(C)(C)Cn1c(N)nc2ccc(-c3[nH]c(C(C)(C)C)nc3-c3ccc(F)cc3)nc21 [ralimetinib]
Method in brief: as §1

[2] = compound: CC(C)(O)CC(=O)NCCn1ccc2ncnc(Nc3ccc(Oc4cccc(C(F)(F)F)c4)c(Cl)c3)c21
Method in brief: as §1

[3] = compound: CC(C)C1=C2N=C(C=C(N2N=C1)NCC3=CC=CC=C3)NCCCCCCN
Method in brief: as §1

[4] = compound: CC(C)C[C@@H](C=O)NC(=O)[C@H](CC(C)C)NC(=O)[C@H](CC(C)C)NC(=O)OCc1ccccc1
Method in brief: as §1

pinometostat = compound: CC(C)N(C[C@H]1O[C@@H](n2cnc3c(N)ncnc32)[C@H](O)[C@@H]1O)[C@H]1C[C@@H](CCc2nc3cc(C(C)(C)C)ccc3[nH]2)C1 [pinometostat]
Method in brief: as §1

[5] = compound: CC1=C(C(CC(=O)N1)C2=CC=C(C=C2)C(F)(F)F)C(=O)NC3=C(C=C4C(=C3)C=NN4)F
Method in brief: as §1

[6] = compound: CC1=C(C2=C(C=C1)C(=O)C3=CC=CC=C3N2CCCN)C
Method in brief: as §1

[7] = compound: CC1=C(C=C(C=C1)NC(=O)C2=CC(=CC=C2)C(C)(C)C#N)NC3=CC4=C(C=C3)N=CN(C4=O)C
Method in brief: as §1

[8] = compound: CC1=C(C=C(C=C1)NC(=O)C2=CC(=CC=C2)N(C)C)NC(=O)C3=CC=C(C=C3)O
Method in brief: as §1

[9] = compound: CC1=CC=C(C=C1)SC2=C3C=C(SC3=CN=C2)C(=O)N
Method in brief: as §1

[10] = compound: CC1=NC(=CC=C1)C2=C(N=C(N2)C(C)(C)C)C3=CC4=NC=CN=C4C=C3
Method in brief: as §1

Nexturastat A = compound: CCCCN(Cc1ccc(C(=O)NO)cc1)C(=O)Nc1ccccc1 [Nexturastat A]
Method in brief: as §1

vemurafenib = compound: CCCS(=O)(=O)Nc1ccc(F)c(C(=O)c2c[nH]c3ncc(-c4ccc(Cl)cc4)cc23)c1F [vemurafenib]
Method in brief: as §1

[11] = compound: CCCS(=O)(=O)Nc1ccc(F)c(C(=O)c2c[nH]c3ncc(Cl)cc23)c1F
Method in brief: as §1

[12] = compound: CCCc1cc(C)[nH]c(=O)c1CNC(=O)c1cc(-c2ccnc(N3CCN(C)CC3)c2)cc2c1cnn2C(C)C
Method in brief: as §1

givinostat = compound: CCN(CC)Cc1ccc2cc(COC(=O)Nc3ccc(C(=O)NO)cc3)ccc2c1 [givinostat]
Method in brief: as §1

barasertib = compound: CCN(CCCOc1ccc2c(Nc3cc(CC(=O)Nc4cccc(F)c4)[nH]n3)ncnc2c1)CCOP(=O)(O)O [barasertib]
Method in brief: as §1

Measured: log2 fold change

RMC1 (UniProt Q96DM3)
inactive: IRAK-1-4 Inhibitor I 0.038 | ibrutinib 0.03 | [1] -0.026 | ralimetinib -0.025 | [2] -0.002 | [3] -0.209 | [4] 0.011 | pinometostat -0.015 | [5] 0.028 | [6] 0.039 | [7] 0.037 | [8] 0.001 | [9] -0.051 | [10] 0.024 | Nexturastat A -0.031 | vemurafenib 0.061 | [11] 0.031 | [12] 0.021 | givinostat -0.013 | barasertib 0.039

RPRD1B (UniProt Q9NQG5)
Chain of UniProt Q9NQG5 (Q9NQG5 whole entry, looked up): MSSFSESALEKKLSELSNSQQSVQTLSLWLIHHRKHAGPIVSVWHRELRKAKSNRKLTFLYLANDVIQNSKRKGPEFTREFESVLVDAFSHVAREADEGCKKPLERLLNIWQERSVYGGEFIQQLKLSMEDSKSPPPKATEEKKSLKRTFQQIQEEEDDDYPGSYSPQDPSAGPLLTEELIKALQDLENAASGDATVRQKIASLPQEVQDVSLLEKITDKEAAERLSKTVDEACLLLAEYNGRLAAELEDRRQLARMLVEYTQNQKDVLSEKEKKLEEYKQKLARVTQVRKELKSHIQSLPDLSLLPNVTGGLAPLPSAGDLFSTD
inactive: IRAK-1-4 Inhibitor I 0 | ibrutinib -0.021 | [1] -0.017 | ralimetinib 0 | [2] -0.06 | [3] -0.018 | [4] -0.028 | pinometostat -0.038 | [5] 0.022 | [6] 0.104 | [7] 0.007 | [8] -0.021 | [9] -0.029 | [10] 0.101 | Nexturastat A -0.054 | vemurafenib 0.05 | [11] 0.07 | [12] -0.057 | givinostat -0.064 | barasertib 0.007

RBM27 (UniProt Q9P2N5)
inactive: IRAK-1-4 Inhibitor I -0.123 | ibrutinib 0.023 | ralimetinib -0.045 | [2] -0.063 | [4] 0.042 | pinometostat 0.028 | [5] 0.088 | [6] 0.05 | [7] 0.031 | [8] -0.008 | [9] 0.01 | [10] -0.018 | Nexturastat A 0.025 | vemurafenib -0.008 | [11] 0.09 | [12] 0.041 | givinostat 0.013 | barasertib 0.009
active: [1] -0.338 | [3] -0.479

RSL1D1 (UniProt O76021)
inactive: IRAK-1-4 Inhibitor I -0.071 | ibrutinib -0.011 | [1] 0.22 | ralimetinib 0.105 | [2] 0.212 | [3] 0.538 | [4] 0.076 | pinometostat 0.393 | [5] -0.072 | [6] -0.299 | [7] -0.019 | [8] 0.039 | [9] -0.155 | [10] -0.148 | Nexturastat A 0.256 | vemurafenib -0.126 | [11] -0.137 | [12] 0.15 | givinostat 0.087 | barasertib -0.167

RPS27A (UniProt P62979)
inactive: IRAK-1-4 Inhibitor I -0.055 | ibrutinib 0.141 | [1] 0.054 | ralimetinib 0.082 | [2] 0.216 | [3] 0.051 | [4] 0.114 | pinometostat 0.078 | [5] 0.157 | [7] -0.023 | [8] -0.011 | [9] -0.179 | [10] -0.075 | Nexturastat A 0.368 | vemurafenib -0.126 | [11] -0.224 | [12] 0.152 | givinostat -0.109 | barasertib -0.119
active: [6] -0.557

RAB8B (UniProt Q92930)
Chain of UniProt Q92930 (Q92930 whole entry, looked up): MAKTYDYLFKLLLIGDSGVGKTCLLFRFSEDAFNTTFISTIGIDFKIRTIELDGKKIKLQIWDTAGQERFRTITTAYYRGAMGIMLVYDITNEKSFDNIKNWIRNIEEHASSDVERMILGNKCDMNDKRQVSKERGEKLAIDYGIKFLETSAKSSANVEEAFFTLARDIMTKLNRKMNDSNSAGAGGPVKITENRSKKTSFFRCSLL
inactive: IRAK-1-4 Inhibitor I 0.028 | ibrutinib -0.009 | [1] 0 | ralimetinib -0.001 | [2] -0.047 | [3] -0.002 | [4] 0.046 | pinometostat -0.091 | [5] 0.019 | [6] 0.004 | [7] 0.055 | [8] 0.013 | [9] 0.073 | [10] 0.081 | Nexturastat A -0.082 | vemurafenib 0.192 | [11] 0.018 | [12] 0.109 | givinostat -0.014 | barasertib -0.016

RSF1 (UniProt Q96T23)
Chain of UniProt Q96T23 (Q96T23 whole entry, looked up): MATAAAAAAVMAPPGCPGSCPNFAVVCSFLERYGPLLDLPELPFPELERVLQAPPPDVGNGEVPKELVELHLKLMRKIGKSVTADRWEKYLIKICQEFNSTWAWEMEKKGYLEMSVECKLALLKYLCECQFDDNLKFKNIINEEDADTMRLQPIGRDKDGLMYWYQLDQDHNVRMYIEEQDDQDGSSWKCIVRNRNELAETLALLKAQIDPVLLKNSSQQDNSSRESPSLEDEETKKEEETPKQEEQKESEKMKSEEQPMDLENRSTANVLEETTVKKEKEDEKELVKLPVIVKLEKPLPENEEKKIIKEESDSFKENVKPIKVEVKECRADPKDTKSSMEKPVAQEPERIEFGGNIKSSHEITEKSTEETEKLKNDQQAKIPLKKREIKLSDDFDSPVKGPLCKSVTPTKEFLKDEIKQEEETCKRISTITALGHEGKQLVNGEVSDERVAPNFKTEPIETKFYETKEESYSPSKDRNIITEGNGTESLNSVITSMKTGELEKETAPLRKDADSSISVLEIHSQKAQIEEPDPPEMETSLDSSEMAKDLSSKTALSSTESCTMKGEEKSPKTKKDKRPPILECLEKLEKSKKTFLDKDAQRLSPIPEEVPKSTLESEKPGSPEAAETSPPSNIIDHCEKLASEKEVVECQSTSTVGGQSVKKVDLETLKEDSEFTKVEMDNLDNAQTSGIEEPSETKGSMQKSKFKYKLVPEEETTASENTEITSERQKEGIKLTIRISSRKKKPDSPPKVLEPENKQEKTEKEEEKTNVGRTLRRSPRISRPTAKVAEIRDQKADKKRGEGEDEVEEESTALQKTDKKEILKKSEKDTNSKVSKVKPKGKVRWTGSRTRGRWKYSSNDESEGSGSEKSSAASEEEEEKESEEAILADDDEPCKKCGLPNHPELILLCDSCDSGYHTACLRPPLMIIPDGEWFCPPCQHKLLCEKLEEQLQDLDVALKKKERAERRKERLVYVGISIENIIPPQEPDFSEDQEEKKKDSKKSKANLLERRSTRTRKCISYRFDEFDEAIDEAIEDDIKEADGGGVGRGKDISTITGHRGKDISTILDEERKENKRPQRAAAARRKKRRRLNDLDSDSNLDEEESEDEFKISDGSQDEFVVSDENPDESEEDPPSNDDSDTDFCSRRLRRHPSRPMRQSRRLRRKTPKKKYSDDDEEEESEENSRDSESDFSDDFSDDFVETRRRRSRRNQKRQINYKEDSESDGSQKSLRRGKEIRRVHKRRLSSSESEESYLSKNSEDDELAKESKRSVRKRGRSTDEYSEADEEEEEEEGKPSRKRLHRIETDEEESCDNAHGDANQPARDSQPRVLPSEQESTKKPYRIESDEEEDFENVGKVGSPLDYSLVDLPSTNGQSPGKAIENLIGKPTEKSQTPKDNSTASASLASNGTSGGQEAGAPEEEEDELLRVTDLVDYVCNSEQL
inactive: IRAK-1-4 Inhibitor I -0.188 | ibrutinib -0.054 | [1] 0.043 | ralimetinib 0.019 | [2] -0.175 | [3] -0.114 | [4] -0.058 | pinometostat -0.123 | [5] 0.028 | [7] 0.111 | [8] -0.112 | [9] -0.015 | [10] 0.217 | Nexturastat A -0.091 | vemurafenib 0.119 | [11] 0.052 | [12] 0.029 | givinostat 0.084 | barasertib 0.095
active: [6] -1.48

RFC3 (UniProt P40938)
Chain of UniProt P40938 (P40938 whole entry, looked up): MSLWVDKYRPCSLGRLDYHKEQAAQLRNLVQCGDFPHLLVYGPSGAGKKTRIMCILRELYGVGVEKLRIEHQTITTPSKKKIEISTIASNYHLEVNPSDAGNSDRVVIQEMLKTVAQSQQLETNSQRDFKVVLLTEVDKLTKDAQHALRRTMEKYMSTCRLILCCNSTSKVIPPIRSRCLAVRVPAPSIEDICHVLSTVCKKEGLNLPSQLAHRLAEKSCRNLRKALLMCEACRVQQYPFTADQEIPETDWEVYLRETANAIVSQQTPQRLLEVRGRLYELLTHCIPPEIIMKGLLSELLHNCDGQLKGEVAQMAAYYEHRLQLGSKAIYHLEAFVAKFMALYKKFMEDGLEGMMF
inactive: IRAK-1-4 Inhibitor I 0.003 | ibrutinib 0.025 | [1] -0.101 | ralimetinib 0.021 | [2] -0.087 | [3] -0.012 | [4] -0.047 | pinometostat -0.057 | [5] 0 | [6] 0.09 | [7] -0.003 | [8] -0.031 | [9] 0.05 | [10] 0.058 | Nexturastat A -0.032 | vemurafenib 0.048 | [11] 0.101 | [12] 0 | givinostat -0.007 | barasertib -0.011

RPS6KA2 isoform 2 (UniProt Q15349)
Chain of UniProt Q15349 (Q15349 whole entry, looked up): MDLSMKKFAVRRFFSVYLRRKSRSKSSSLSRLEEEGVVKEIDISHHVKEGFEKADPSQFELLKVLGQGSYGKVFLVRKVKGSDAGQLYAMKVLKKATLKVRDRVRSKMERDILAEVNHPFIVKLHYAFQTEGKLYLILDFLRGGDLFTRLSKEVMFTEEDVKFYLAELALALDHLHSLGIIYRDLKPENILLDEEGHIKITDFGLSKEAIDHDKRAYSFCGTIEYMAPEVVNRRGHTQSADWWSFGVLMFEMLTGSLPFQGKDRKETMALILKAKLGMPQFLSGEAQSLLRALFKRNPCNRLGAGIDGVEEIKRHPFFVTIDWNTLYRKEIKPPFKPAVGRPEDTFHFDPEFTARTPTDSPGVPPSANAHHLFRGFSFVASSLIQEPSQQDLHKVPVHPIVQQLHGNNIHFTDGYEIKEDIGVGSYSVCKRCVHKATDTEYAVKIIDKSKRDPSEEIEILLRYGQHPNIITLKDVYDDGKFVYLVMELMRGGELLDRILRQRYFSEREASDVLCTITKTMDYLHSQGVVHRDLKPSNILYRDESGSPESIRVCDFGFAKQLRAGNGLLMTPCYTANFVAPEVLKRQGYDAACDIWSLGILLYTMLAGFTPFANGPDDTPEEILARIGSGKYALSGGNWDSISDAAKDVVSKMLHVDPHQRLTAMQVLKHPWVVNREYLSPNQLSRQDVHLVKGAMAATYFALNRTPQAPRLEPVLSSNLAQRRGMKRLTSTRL
inactive: IRAK-1-4 Inhibitor I 0.001 | ibrutinib -0.066 | [1] -0.178 | [2] -0.082 | [3] -0.082 | [4] 0.07 | pinometostat 0.01 | [5] 0.016 | [6] 0.006 | [7] -0.087 | [8] -0.229 | [9] 0.159 | [10] 0.011 | Nexturastat A 0.009 | vemurafenib 0.037 | [11] 0.026 | [12] 0.023 | givinostat -0.148 | barasertib 0.064
active: ralimetinib -0.492

RAD51 (UniProt Q06609)
Chain of UniProt Q06609 (Q06609 whole entry, looked up): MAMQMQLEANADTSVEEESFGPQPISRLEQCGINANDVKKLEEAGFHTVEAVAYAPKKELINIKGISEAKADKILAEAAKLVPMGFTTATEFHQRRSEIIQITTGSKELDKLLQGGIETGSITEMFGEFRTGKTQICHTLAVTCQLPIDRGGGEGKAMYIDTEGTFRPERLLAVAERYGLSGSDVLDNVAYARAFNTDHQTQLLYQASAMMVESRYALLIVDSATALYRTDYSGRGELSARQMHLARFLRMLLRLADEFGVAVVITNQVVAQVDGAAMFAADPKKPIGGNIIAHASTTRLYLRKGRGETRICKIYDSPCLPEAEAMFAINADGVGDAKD
inactive: IRAK-1-4 Inhibitor I 0.017 | ibrutinib 0.013 | [1] -0.061 | ralimetinib -0.074 | [2] -0.059 | [3] -0.016 | [4] 0.048 | pinometostat -0.024 | [5] 0.05 | [6] 0.102 | [7] -0.012 | [8] -0.017 | [9] -0.042 | [10] -0.052 | Nexturastat A 0.001 | vemurafenib 0.02 | [11] -0.048 | [12] 0.032 | givinostat 0.179 | barasertib 0.016

RIOK2 (UniProt Q9BVS4)
Chain of UniProt Q9BVS4 (Q9BVS4 whole entry, looked up): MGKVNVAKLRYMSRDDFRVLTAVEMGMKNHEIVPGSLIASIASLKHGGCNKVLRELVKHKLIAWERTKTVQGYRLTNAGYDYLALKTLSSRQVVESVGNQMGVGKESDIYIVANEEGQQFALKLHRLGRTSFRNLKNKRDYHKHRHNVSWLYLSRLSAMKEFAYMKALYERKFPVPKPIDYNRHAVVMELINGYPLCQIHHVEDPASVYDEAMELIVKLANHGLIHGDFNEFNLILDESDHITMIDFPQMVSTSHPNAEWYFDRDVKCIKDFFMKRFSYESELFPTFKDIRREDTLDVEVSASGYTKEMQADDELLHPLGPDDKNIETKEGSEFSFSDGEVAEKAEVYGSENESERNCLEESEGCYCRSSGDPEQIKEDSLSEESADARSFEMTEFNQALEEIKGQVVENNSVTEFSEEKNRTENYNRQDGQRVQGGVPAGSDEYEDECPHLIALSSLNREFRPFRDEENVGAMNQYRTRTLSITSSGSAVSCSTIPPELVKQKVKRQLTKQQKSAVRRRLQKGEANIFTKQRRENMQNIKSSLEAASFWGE
inactive: IRAK-1-4 Inhibitor I -0.061 | ibrutinib 0.013 | ralimetinib 0.119 | [2] 0 | [3] -0.014 | [4] 0.084 | pinometostat 0.132 | [5] -0.014 | [6] -0.068 | [7] 0.035 | [8] 0.006 | [9] -0.046 | [10] -0.021 | Nexturastat A 0.178 | vemurafenib -0.001 | [11] -0.007 | [12] 0.056 | givinostat 0.035 | barasertib 0
active: [1] 0.465

SCAMP2 (UniProt H3BUB6)
inactive: IRAK-1-4 Inhibitor I 0.078 | ibrutinib 0.103 | [1] -0.171 | ralimetinib -0.278 | [2] 0.102 | [3] -0.055 | [4] 0.192 | pinometostat 0.053 | [5] 0.111 | [6] 0.059 | [7] -0.349 | [8] 0.043 | [9] -0.166 | [10] -0.1 | Nexturastat A 0.12 | vemurafenib -0.266 | [11] -0.335 | [12] -0.232 | givinostat -0.024 | barasertib 0.034

RABGGTA (UniProt Q92696)
Chain of UniProt Q92696 (Q92696 whole entry, looked up): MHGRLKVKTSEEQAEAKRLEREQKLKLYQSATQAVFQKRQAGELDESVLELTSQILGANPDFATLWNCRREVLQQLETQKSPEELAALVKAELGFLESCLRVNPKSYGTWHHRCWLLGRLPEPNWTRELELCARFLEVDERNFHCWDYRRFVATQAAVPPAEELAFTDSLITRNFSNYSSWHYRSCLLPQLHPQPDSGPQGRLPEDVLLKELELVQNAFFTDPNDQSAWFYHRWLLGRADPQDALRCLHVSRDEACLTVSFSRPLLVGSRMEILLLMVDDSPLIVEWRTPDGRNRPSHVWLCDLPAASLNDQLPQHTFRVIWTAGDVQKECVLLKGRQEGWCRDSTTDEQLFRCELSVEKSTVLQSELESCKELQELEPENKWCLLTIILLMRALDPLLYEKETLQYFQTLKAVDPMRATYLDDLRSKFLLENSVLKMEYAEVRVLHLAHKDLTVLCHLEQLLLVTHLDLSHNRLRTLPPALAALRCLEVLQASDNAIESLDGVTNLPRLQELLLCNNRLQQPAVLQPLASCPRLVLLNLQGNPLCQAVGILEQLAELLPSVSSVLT
inactive: IRAK-1-4 Inhibitor I 0.064 | ibrutinib -0.021 | [1] -0.02 | ralimetinib -0.038 | [2] -0.021 | [3] 0.049 | [4] -0.041 | pinometostat -0.027 | [5] 0 | [6] 0.046 | [7] 0.019 | [8] 0.04 | [9] -0.004 | [10] 0.002 | Nexturastat A -0.084 | vemurafenib 0.003 | [11] 0.005 | [12] -0.023 | givinostat -0.024 | barasertib 0.017

RETREG3 (UniProt Q86VR2)
inactive: IRAK-1-4 Inhibitor I 0.117 | ibrutinib -0.002 | [1] -0.01 | ralimetinib -0.036 | [2] -0.04 | [3] -0.167 | [4] 0.007 | pinometostat 0.035 | [5] -0.024 | [6] -0.016 | [7] -0.006 | [8] 0.014 | [9] 0.148 | [10] 0.13 | Nexturastat A 0.062 | vemurafenib 0.043 | [11] 0.055 | [12] -0.044 | givinostat -0.048 | barasertib 0.023

RPL31 (UniProt P62899)
inactive: IRAK-1-4 Inhibitor I -0.168 | ibrutinib -0.021 | [1] 0.138 | ralimetinib 0.1 | [2] 0.052 | [3] -0.013 | [4] 0.14 | pinometostat 0.273 | [5] -0.006 | [7] -0.005 | [8] 0.01 | [9] -0.086 | [10] -0.075 | Nexturastat A 0.168 | vemurafenib -0.145 | [11] -0.15 | [12] 0.092 | givinostat 0.031 | barasertib -0.149
active: [6] -0.625

RPP14 (UniProt O95059)
Chain of UniProt O95059 (O95059 whole entry, looked up): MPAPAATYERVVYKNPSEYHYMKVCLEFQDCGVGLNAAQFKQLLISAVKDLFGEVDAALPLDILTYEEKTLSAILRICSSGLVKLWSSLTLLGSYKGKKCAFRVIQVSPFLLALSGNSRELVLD
inactive: IRAK-1-4 Inhibitor I -0.035 | ibrutinib 0.073 | [1] -0.021 | ralimetinib 0.009 | [2] 0.051 | [3] -0.021 | [4] 0 | pinometostat 0.021 | [5] 0.041 | [6] -0.04 | [7] 0.086 | [8] 0.01 | [9] -0.031 | [10] -0.015 | Nexturastat A 0.129 | vemurafenib -0.004 | [11] 0.004 | [12] -0.037 | givinostat -0.116 | barasertib -0.087
